Inhibition data for 1 molecule are collected here from ChEMBL document CHEMBL1961873, “Compounds: GSK PKIS; Assays: Nanosyn kinase panel” (2012).

Broadly, the inhibition is the change of the read-out against control, counted positive when it falls.

The target of experiment [1] is Sphingosine kinase 1 (Homo sapiens) (UniProt Q9NYA1). As to conditions: at 1 µM.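 Also: mean SPHK1 inhibition value reported from the GSK PKIS kinase panel screen.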
The target of experiment [2] is T1, Sphingosine kinase 2 (Homo sapiens) (UniProt Q9NRA0).
T1 sequence (whole entry): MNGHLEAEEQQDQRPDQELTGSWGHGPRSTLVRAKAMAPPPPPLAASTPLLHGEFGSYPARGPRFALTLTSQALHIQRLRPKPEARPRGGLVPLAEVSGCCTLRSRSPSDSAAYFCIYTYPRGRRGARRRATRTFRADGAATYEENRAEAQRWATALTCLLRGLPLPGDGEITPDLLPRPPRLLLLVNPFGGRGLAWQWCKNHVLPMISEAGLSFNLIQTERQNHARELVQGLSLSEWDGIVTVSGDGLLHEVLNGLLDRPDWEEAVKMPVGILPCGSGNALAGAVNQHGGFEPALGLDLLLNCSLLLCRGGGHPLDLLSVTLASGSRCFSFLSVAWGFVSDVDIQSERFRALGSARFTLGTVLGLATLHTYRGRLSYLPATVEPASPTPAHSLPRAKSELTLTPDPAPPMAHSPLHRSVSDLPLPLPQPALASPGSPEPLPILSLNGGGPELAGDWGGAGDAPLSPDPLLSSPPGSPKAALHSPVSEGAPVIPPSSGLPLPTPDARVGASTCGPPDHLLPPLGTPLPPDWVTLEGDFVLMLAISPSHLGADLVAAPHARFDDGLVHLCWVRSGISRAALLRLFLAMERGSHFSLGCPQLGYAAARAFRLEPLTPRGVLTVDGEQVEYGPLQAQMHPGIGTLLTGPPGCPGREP
As to conditions: at 0.1 µM.

In experiment [3] the target is T1, Sphingosine kinase 2 (Homo sapiens). As to conditions: at 1 µM.
Experiment [4] addresses Casein kinase II subunit alpha (Homo sapiens) (UniProt P68400). Particulars: at 1 µM.
The target in experiment [5] is T2, Inhibitor of nuclear factor kappa-B kinase subunit alpha (Homo sapiens) (UniProt O15111).
T2 sequence (whole entry): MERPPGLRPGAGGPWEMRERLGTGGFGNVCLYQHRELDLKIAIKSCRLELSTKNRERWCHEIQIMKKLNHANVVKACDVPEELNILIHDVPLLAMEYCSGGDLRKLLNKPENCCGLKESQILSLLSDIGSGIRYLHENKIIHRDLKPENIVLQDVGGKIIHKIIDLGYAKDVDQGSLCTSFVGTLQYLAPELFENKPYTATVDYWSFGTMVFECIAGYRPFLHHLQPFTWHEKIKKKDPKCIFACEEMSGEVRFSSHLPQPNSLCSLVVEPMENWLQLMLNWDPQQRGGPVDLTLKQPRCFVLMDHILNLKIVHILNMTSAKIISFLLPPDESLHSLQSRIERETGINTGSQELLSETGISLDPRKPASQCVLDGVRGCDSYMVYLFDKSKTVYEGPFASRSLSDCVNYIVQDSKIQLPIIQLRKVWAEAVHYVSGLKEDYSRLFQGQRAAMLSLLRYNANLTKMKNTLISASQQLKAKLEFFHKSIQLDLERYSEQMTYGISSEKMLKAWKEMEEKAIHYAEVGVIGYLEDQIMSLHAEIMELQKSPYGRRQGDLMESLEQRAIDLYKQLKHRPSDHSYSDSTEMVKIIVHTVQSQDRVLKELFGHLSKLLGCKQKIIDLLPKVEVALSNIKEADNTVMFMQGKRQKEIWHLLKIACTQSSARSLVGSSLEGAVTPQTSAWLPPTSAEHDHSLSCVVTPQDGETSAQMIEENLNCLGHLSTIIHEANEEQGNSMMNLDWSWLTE
As to conditions: at 0.1 µM.

For experiment [6], the target named is T2, Inhibitor of nuclear factor kappa-B kinase subunit alpha (Homo sapiens). Particulars: at 1 µM.
Experiment [7] deals with T3, Inhibitor of nuclear factor kappa-B kinase subunit beta (Homo sapiens) (UniProt O14920).
T3 sequence (whole entry): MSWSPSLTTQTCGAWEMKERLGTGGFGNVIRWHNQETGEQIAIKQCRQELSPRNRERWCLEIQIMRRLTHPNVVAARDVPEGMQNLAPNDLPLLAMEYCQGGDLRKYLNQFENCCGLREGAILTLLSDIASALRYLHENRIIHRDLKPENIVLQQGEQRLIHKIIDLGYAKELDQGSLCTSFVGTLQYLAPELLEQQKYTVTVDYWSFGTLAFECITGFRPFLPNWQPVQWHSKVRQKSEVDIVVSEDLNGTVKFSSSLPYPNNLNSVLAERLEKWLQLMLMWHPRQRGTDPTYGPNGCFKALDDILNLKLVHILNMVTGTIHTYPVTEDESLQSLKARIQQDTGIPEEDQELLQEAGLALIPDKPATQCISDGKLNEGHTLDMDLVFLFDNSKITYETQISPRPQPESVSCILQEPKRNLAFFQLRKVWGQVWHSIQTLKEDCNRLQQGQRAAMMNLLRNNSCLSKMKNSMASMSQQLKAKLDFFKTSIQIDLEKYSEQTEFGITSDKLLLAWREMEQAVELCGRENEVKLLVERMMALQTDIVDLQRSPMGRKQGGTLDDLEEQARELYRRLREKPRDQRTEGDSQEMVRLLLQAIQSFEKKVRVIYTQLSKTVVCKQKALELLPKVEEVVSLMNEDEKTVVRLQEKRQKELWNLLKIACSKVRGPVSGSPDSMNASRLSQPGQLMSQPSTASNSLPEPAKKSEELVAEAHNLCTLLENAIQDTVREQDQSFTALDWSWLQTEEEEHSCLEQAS
Particulars: at 0.1 µM.

The target in experiment [8] is T3, Inhibitor of nuclear factor kappa-B kinase subunit beta (Homo sapiens). Particulars: at 1 µM.
The target of experiment [9] is T4, Inhibitor of nuclear factor kappa-B kinase subunit epsilon (Homo sapiens) (UniProt Q14164).
T4 sequence (whole entry): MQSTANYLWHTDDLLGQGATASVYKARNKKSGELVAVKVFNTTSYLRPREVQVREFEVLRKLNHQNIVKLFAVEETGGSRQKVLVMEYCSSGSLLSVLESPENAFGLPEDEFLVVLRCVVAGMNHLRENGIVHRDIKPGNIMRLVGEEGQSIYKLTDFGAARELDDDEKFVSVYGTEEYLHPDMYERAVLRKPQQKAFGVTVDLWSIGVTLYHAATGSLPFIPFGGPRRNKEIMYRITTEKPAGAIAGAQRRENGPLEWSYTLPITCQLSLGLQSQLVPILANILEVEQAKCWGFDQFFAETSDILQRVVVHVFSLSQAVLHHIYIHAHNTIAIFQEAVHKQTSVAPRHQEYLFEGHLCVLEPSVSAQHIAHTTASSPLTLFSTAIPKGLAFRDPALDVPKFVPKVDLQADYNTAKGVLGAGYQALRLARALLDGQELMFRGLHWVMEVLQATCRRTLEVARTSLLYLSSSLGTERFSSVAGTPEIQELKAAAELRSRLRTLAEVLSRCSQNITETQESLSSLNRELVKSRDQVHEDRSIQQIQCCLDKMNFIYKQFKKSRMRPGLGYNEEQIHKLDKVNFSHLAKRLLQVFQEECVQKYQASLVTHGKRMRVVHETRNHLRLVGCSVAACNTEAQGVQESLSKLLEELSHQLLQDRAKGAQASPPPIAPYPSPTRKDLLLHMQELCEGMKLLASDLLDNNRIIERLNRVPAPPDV
Particulars: at 0.1 µM.

In experiment [10] the target is T4, Inhibitor of nuclear factor kappa-B kinase subunit epsilon (Homo sapiens). Particulars: at 1 µM.
Experiment [11] deals with T5, Serine/threonine-protein kinase Nek1 (Homo sapiens) (UniProt Q96PY6).
T5 sequence (whole entry): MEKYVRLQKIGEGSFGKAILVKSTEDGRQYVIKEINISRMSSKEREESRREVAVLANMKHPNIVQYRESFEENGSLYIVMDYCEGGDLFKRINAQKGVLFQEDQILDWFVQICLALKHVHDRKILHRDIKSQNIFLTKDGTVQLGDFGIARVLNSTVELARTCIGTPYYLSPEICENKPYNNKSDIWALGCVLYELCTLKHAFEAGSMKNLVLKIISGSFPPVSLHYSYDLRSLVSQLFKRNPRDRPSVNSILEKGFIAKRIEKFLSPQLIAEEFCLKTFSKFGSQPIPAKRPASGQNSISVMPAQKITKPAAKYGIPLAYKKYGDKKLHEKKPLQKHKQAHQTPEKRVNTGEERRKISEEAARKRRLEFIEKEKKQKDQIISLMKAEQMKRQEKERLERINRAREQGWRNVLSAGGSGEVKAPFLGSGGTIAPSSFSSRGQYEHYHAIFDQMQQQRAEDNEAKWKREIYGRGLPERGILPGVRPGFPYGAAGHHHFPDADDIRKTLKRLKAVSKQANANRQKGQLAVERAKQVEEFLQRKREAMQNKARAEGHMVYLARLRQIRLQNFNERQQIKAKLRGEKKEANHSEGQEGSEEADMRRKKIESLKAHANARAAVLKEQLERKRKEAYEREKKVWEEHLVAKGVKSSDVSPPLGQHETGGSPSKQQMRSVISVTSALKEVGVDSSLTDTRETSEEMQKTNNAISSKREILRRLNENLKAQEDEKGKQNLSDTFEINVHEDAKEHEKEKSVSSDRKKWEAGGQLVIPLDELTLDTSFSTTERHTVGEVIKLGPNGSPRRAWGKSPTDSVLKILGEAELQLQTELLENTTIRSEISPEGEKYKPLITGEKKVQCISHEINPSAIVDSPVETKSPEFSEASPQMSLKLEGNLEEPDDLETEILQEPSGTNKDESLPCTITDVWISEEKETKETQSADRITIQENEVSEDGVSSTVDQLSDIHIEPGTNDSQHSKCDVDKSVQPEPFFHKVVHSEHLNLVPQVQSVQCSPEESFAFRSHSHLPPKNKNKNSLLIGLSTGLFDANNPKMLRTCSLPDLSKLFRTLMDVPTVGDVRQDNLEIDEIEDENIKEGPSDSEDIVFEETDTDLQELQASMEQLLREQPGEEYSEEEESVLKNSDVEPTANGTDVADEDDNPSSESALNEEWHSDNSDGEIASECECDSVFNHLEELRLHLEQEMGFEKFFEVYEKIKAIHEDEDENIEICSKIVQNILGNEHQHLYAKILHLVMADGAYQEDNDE
Particulars: at 0.1 µM.

Experiment [12] has as its target T5, Serine/threonine-protein kinase Nek1 (Homo sapiens). As to conditions: at 1 µM.
Experiment [13] concerns the target T6, Serine/threonine-protein kinase Nek2 (Homo sapiens) (UniProt P51955).
T6 sequence (whole entry): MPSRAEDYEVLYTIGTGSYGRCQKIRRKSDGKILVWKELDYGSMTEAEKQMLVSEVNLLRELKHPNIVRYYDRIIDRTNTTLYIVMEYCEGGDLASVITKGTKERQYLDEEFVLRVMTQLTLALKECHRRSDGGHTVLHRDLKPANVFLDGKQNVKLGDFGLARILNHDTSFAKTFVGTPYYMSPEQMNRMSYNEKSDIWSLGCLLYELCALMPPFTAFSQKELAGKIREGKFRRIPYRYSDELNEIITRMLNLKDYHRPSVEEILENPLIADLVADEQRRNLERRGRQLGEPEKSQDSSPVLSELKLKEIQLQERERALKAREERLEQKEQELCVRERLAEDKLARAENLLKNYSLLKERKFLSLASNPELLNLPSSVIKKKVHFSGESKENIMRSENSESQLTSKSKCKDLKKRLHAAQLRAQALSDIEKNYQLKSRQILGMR
Particulars: at 0.1 µM.

In experiment [14] the target is T6, Serine/threonine-protein kinase Nek2 (Homo sapiens). Particulars: at 1 µM.
Experiment [15] addresses Serine/threonine-protein kinase Nek6 (Homo sapiens) (UniProt Q9HC98). As to conditions: at 0.1 µM.
Experiment [16] has the same target. Particulars: at 1 µM.
Experiment [17] has as its target Serine/threonine-protein kinase Nek7 (Homo sapiens) (UniProt Q8TDX7). Particulars: at 0.1 µM.
The target is the same in experiment [18]. As to conditions: at 1 µM.
The target in experiment [19] is T7, Serine/threonine-protein kinase Nek9 (Homo sapiens) (UniProt Q8TD19).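 Also: reported value is the mean percent inhibition of NEK9.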
T7 sequence (whole entry): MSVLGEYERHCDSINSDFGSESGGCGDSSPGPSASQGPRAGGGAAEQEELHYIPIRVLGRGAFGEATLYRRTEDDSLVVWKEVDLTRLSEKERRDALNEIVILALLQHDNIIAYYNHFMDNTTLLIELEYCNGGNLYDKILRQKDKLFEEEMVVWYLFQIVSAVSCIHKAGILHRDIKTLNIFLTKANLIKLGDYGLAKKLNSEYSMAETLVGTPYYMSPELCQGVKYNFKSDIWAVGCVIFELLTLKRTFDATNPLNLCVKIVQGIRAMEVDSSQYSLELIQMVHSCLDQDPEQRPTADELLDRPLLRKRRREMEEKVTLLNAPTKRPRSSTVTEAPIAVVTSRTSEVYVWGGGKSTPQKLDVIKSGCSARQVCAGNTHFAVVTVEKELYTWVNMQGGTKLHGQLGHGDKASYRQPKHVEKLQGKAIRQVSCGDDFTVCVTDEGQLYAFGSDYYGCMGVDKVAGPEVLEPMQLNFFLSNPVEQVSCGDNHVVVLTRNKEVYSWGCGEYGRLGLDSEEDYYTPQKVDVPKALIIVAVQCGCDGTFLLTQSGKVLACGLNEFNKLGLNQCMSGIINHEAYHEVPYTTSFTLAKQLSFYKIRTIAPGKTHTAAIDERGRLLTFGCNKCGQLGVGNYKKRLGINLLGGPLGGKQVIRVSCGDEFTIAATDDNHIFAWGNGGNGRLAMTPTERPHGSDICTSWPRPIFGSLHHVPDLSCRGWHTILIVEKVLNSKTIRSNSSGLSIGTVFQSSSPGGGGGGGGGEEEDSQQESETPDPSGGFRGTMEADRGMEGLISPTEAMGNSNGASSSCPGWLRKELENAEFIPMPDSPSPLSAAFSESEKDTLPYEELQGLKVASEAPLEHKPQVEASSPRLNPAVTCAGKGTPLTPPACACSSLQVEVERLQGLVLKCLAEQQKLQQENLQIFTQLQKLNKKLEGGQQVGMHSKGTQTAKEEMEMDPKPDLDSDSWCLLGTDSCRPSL
Particulars: at 0.1 µM.

Sequence of Serine/threonine-protein kinase Nek6 (Homo sapiens) (Q9HC98 whole entry): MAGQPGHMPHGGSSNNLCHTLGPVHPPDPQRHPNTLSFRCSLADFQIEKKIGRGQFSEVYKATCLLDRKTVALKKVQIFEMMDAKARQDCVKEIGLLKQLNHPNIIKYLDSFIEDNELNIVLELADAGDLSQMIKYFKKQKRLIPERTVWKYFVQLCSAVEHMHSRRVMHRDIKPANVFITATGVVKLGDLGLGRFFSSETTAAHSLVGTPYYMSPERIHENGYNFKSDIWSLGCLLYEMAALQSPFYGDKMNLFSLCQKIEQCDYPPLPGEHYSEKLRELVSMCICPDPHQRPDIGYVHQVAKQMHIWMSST
Sequence of Serine/threonine-protein kinase Nek7 (Homo sapiens) (Q8TDX7 whole entry, looked up): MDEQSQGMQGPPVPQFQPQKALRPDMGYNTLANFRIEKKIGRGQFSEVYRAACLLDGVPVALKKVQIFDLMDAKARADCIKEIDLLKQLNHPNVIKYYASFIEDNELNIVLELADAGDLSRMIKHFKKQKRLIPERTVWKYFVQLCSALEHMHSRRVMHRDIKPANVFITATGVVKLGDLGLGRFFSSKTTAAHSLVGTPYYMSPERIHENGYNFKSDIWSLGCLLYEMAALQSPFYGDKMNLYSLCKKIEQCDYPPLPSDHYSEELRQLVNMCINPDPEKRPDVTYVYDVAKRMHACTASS
Sequence of Sphingosine kinase 1 (Homo sapiens) (Q9NYA1 whole entry): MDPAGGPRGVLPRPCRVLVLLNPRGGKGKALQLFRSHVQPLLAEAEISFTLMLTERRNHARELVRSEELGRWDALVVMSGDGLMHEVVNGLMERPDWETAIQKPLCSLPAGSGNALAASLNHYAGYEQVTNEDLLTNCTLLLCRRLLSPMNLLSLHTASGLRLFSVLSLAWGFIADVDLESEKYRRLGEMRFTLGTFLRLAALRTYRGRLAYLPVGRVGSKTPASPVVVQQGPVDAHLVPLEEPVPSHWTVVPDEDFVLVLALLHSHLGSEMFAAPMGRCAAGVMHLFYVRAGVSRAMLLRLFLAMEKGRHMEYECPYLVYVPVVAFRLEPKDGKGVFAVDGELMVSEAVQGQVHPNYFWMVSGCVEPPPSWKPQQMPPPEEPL
Sequence of Casein kinase II subunit alpha (Homo sapiens) (P68400 whole entry, looked up): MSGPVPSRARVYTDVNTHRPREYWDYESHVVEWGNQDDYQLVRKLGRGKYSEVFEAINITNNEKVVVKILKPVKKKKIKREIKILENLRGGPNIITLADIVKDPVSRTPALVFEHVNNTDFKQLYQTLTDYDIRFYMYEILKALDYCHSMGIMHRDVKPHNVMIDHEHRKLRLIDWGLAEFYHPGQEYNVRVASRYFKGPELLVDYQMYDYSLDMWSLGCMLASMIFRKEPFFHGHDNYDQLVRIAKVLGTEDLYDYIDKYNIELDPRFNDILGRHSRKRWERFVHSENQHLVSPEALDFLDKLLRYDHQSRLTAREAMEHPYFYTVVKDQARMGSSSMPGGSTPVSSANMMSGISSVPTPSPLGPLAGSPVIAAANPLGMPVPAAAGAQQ

Turning to `N#Cc1ccc(Oc2nccc(-c3c(-c4ccc(F)cc4)ncn3C3CCNCC3)n2)cc1`, the inhibition in experiment [1] was 0.37%; in [2], -1.27%; in experiment [3] it was -0.57%; in experiment [4], 4.89%; in experiment [5], 11.3%; in [6] it was 4.73%. The inhibition amounted to 8.59% in experiment [7]; 5.99% in experiment [8]; 9.95% in experiment [9]; 5.32% in experiment [10]; 2.19% in experiment [11]; 2.49% in experiment [12]. The inhibition in experiment [13] stood at 4.13%; in experiment [14], 4.63%; in experiment [15], 3.13%; in experiment [16] it was 3.68%; in experiment [17], 3.62%; in experiment [18], 6.16%. In addition, in experiment [19], the inhibition was determined as 9.06%.
